Results on 48 compounds are retold here after PubChem BioAssay AID686971 (National Center for Advancing Translational Sciences (NCATS), 2013).

Out of some 360,000 compounds screened, about 7,500 (2.1%) were called active. Roughly 8% stayed inconclusive and do not appear here. The call rests on the fitted dose curve; in most records, active means well fitted cell-killing curve with a large enough effect; inconclusive means small, poorly fitted or top-dose-only effect, or effect the other way, or another doubt; inactive means no such curve, though single readings can be large or run the other way. The entries come from a sample that favours actives as a whole.
Potency means the concentration at half of the fitted maximal effect.

The nature of the experiment: qHTS for induction of synthetic lethality in tumor cells producing 2HG: qHTS for the HT-1080-IDH1KD cell line.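 On activity, negative = toxicity: 0% = DMSO wells and -100% = cell-free medium wells.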 As to conditions: HT-1080 IDH1 knockdown viability, ATP luminescence, 48 h; series mostly up to 46.1 µM; activity, negative = toxicity: at the top concentration. A digest of the protocol: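 % activity derives from luminescence (CellTiter-Glo), normalised to DMSO and no-cell wells. HT-1080-IDH1KD cells, 750/well, had 48 h compound exposure at 37 °C.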
On the technique in general: Quantitative high-throughput screening tests each substance at several concentrations.
On to `O=C(Nc1ccc(Cl)cc1)c1csc([C@H]2C[C@H](O)[C@@H](CO)O2)n1`, for which the “activity, negative = toxicity” value was -8.66% (inactive). Same read-out and setting: with `CC(=O)Nc1ccc(C=CC(=O)c2ccc([N+](=O)[O-])cc2)cc1` the figure was 6.51% (inactive); with `CN1CCN(C(=O)c2ccc(-c3cc4nc(NCc5cccnc5)n(C)c(=O)c4s3)cc2)CC1`, -0.409% (inactive). Still for that read-out and setting: with `FC(F)(F)c1ccccc1Cc1c(-c2ccccc2)nc2c3ccccc3ccn12` the figure was 0.112% (inactive). Same read-out and setting: with `Cc1ccc([C@H]2C[C@H](O)[C@@H](n3cc(COC(=O)c4ccccc4)nn3)CN2CC2CCCCC2)cc1` the figure was 3.18% (inactive); with `Nc1nc2ncccn2c1-c1ccccc1`, 23.7% (inactive); with `Nc1[nH]c(C(=O)c2ccccc2)c(-c2ccncc2)c1C(=O)NCc1cccc2ccccc12`, 4.84% (inactive).

With `O=C(NCc1ccccn1)[C@@H]1CCCN1C(=O)[C@@H]1CCCN1C(=O)c1ccccc1`, the “activity, negative = toxicity” value was 0.107% (inactive). With `CC(C)c1cc(CN2CCOCC2)cc(C(C)C)c1O`, the “activity, negative = toxicity” value is 8.37% (inactive). On to `Nc1ncnc2c1ncn2[C@@H]1O[C@H](C(=O)NCC(F)(F)F)[C@@H](O)[C@H]1O`, for which the “activity, negative = toxicity” value was 15.9% (inactive).

As for `NC(Cc1ccc(F)cc1)c1csc(Nc2nncc3ccccc23)n1` (stereo not drawn), the Potency is 25.9 µM (active). For the compound `CC(C)(C)CC(C)(C)NCC(O)COCCOc1ccc(Br)cc1` (stereo not drawn), the Potency was 20.6 µM (active). On to `COc1ccc(-c2ccc3[nH]c4c(c3c2)CCN2C[C@H]3[C@H](C)ON(C)[C@H]3C[C@@H]42)cc1`, for which the “activity, negative = toxicity” value is -27.7% (inactive). Turning to `C[C@H]1Cn2cnc(C(=O)N[C@@H](Cc3c[nH]c4ccccc34)C(=O)OC(C)(C)C)c2C(=O)N1`, the “activity, negative = toxicity” value is 12.4% (inactive).

On to `O=C(NN=Cc1ccccc1O)NN=Cc1ccccc1O`, for which the Potency was 8.2 µM (active).

Consider `CCOC(=O)c1cc(-c2sc(NC(=O)c3ccccc3)nc2C)n(CCO)n1`, for which the “activity, negative = toxicity” value is -19.1% (inactive). For the compound `COc1cc(OC)c2c(-c3cccc(-c4cccc(N)c4)c3)cc(=O)oc2c1`, the Potency was 5.17 µM (active). As to `COc1ccc(CN2C(=O)C(CC(=O)NC3CCCCC3)CC(C(=O)N3CCOCC3)=C2C)cc1` (stereo not drawn), the “activity, negative = toxicity” value is -3.06% (inactive). `COc1cccc(/C=N/Nc2ccc(S(=O)(=O)Nc3ccccc3C(=O)O)cc2[N+](=O)[O-])c1O`: the “activity, negative = toxicity” value was 9.03% (inactive). On the same count and under the same terms, with `CCN(CC)CCn1c(/N=C/c2cc(Br)ccc2O)nc2ccccc21` the figure was -22.5% (inactive); with `COc1ccccc1CNc1nc(Nc2ccccc2Cl)c2sccc2n1`, -14.8% (inactive). Take `COc1ccc(CCNC(=O)CN(c2ccccc2)S(=O)(=O)c2ccccc2)cc1`: the “activity, negative = toxicity” value is -17.4% (inactive). The same measure, in the same setting: to `Nn1cnnc1N/N=C/c1cc([N+](=O)[O-])c(Cl)cc1Cl` belongs 1.7% (inactive); to `COc1cc2c(cc1OC)CN(CC(=O)Nc1ccc(F)cc1)CC2`, -0.566% (inactive); to `COc1ccc(CNC2CCCCC2)cc1`, -1.73% (inactive).

On to `CC1(c2ccccc2)NC(=O)N(CC(=O)Nc2cc(Cl)ccc2N2CCOCC2)C1=O` (stereo not drawn), for which the “activity, negative = toxicity” value was -1.21% (inactive). Still for that read-out and setting: to `CCOC(=O)N1CCN(C(=O)C[C@@H]2C[C@@]3(C(=O)OC)CCCCC=C3N(CCC3=CCCCC3)C2=O)CC1` belongs -21.7% (inactive); to `COc1ccc(S(=O)(=O)N(C)C[C@H]2OCc3cnnn3CCCC(=O)N([C@H](C)CO)C[C@H]2C)cc1`, -3.99% (inactive); to `C[C@H](CO)N1C[C@H](C)[C@H](CN(C)C(=O)Nc2ccc3c(c2)OCO3)Oc2ncc(Br)cc2C1=O`, 8.51% (inactive).

For the compound `CCCc1nc2ccccc2c(=O)n1NC(=O)c1c(O)c2ccccc2[nH]c1=O`, the Potency was 11.2 µM (active).

Regarding `C[C@@H]1CN([C@@H](C)CO)C(=O)c2c(c3ccccc3n2C)-c2ccccc2CO[C@H]1CN(C)C(=O)C1CC1`, the “activity, negative = toxicity” value is 4.26% (inactive). On the same count and under the same terms, with `CCCCN1C(=O)C(CC(=O)NC(c2ccccc2)c2ccccc2)CC(C(=O)N2CCOCC2)=C1C` (stereo not drawn) the figure was 0.317% (inactive). Still for that read-out and setting: to `c1ccc(-c2nnc(N3CCOCC3)c3ccccc23)cc1` belongs 2.08% (inactive). As to `C[C@@H]1CN([C@@H](C)CO)C(=O)CCCn2nncc2CO[C@H]1CN(C)C(=O)Nc1ccc(C(F)(F)F)cc1`, the “activity, negative = toxicity” value was -7.94% (inactive).

For the compound `Cc1ccccc1OCCOc1ccc([N+](=O)[O-])cc1/C=N/n1cnnc1`, the Potency is 4.61 µM (active). As to `C[C@@H]1Cn2cnc(C(=O)Nc3ccc(CNC(=O)OC(C)(C)C)cc3)c2C(=O)N1`, the “activity, negative = toxicity” value was -1.21% (inactive).

With `O=C(NNC(=O)C1CCCC1)c1ccc(F)cc1`, the “activity, negative = toxicity” value was 14% (inactive).

`CCc1nc2ccc(C(=O)NCCNC(C)=O)cn2c1N(CC)Cc1cccc(Br)c1`: the “activity, negative = toxicity” value is 15% (inactive).

On to `CCC(C(=O)OCC(=O)Nc1ccc(C(=O)Nc2ccc(OC)cc2)cc1)c1ccccc1` (stereo not drawn), for which the Potency is 25.9 µM (active). Consider `CCC1OC(C2CC2)CC2=C1C(=O)OC(C)(C)O2` (stereo not drawn), for which the “activity, negative = toxicity” value was 0.481% (inactive).

On to `COc1cccc(NC(=O)Nc2ccc(F)cc2)c1`, for which the “activity, negative = toxicity” value is -0.348% (inactive). Still for that read-out and setting: with `N#CCSc1nc(-c2ccccc2)nc2ccc(F)cc12` the figure was -0.0349% (inactive); with `CC(C)(C)CC(=O)Nc1nnc(SCC(=O)NCc2cccs2)s1`, 1.04% (inactive). Regarding `Cc1ccc(C)c(S(=O)(=O)N2CCN(c3ncnc4sccc34)CC2)c1`, the Potency is 4.61 µM (active). Consider `Cc1cc(C)cc(C(=O)NCCN2CCOCC2)c1`, for which the “activity, negative = toxicity” value was 2.86% (inactive).

With `Cc1cn([C@H]2C[C@H](O)[C@@H](/C=C/C(=O)NCCCc3ccccc3)O2)c(=O)[nH]c1=O`, the “activity, negative = toxicity” value is -2.08% (inactive).

With `CC[C@]1(O)CC2CN(CCc3c([nH]c4ccccc34)[C@@](C(=O)OC)(c3cc4c(cc3OC)N(C=O)[C@H]3[C@@](O)(C(=O)OC)[C@H](OC(C)=O)[C@]5(CC)C=CCN6CC[C@]43[C@@H]65)C2)C1` (stereo partly drawn), the Potency was 0.184 µM (active). As for `CCC(C(=O)OCC(=O)Nc1ccccc1-c1ccccc1)c1ccccc1` (stereo not drawn), the “activity, negative = toxicity” value was 3.86% (inactive).
